# Data: ChEMBL document CHEMBL1961873, “Compounds: GSK PKIS; Assays: Nanosyn kinase panel” (2012)
# Target: Casein kinase I isoform gamma-2 (Homo sapiens) (UniProt P78368)
# Settings: at 0.1 µM
# Casein kinase I isoform gamma-2 (Homo sapiens), sequence (P78368 whole entry, looked up, canonical isoform): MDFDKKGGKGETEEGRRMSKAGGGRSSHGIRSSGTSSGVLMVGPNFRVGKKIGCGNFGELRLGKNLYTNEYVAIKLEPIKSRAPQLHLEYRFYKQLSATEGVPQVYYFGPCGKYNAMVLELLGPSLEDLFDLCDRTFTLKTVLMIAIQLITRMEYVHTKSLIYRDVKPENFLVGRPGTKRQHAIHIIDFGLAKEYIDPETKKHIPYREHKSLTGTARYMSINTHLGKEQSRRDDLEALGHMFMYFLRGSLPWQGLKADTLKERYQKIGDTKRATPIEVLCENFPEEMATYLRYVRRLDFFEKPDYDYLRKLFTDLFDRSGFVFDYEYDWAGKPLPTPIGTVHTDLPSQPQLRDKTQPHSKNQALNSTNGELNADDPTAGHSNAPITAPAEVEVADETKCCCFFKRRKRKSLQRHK
row,Compound,inhibition [%]
1,CCCN(CCS(C)(=O)=O)Cc1ccc(-c2ccc3ncnc(Nc4ccc(OCc5cccc(F)c5)c(Cl)c4)c3c2)o1,0.76
2,CCn1c(-c2nonc2N)nc2c(C#CC(C)(C)O)ncc(OC3CCNCC3)c21,2.46
3,CCn1c(-c2nonc2N)nc2c(C#CC(C)(C)O)nc(OC[C@H](N)c3ccccc3)cc21,1.71
4,CC(=O)Nc1cccc(C#Cc2cncnc2Nc2ccc(OCc3cccc(F)c3)c(Cl)c2)c1,0.52
5,Cc1ccc(O)cc1Nc1ccnc2cc(-c3ccccn3)ccc12,2.73
6,CCn1c(-c2nonc2N)nc2cnc(Oc3cccc(NC(=O)c4ccc(N(C)C)cc4)c3)cc21,1.06
7,NC(=O)c1sc(-n2cnc3ccc(C(F)(F)F)cc32)cc1OCc1ccccc1Br,3.03
8,CCc1nn2ncccc2c1-c1ccnc(NC2CC2)n1,1.32
9,N#Cc1c(NC(=O)CN2CCOCC2)sc2c1CCCC2,3.2
10,CN(C)CCOc1ccc(-c2nc(-c3ccncc3)c(-c3ccc4c(c3)CC/C4=N\O)[nH]2)cc1,2.26
11,CCOc1ccc2c(-c3ccnc(Nc4cccc(C(F)(F)F)c4)n3)cnn2n1,2.06
12,COc1cccc(-c2c[nH]c3c(N/N=C/c4ccncc4)ncnc23)c1,0.6
13,c1cc(-c2cnn3nc(N4CCOCC4)ccc23)nc(NC2CC2)n1,3.35
14,CNC(=O)c1cncc(/C=C/c2ccccc2Cl)c1,0.91
15,c1ccc(-c2nc3n(c2-c2ccc4c(c2)OCO4)CCC3)nc1,1.64
16,Fc1cccc(COc2ccc(Nc3ncnc4sc(-c5ccco5)cc34)cc2Cl)c1,4.05
17,CC(C)(CO)CNC(=O)c1ccc2c(c1)/C(=N/Nc1ccc(S(N)(=O)=O)cc1)C(=O)N2,0.93

row,Compound,inhibition [%]
1,COc1ccc(-c2cc(-c3c[nH]nc3-c3ccccn3)ccn2)cc1,3.51
2,CC(=O)NCc1cccc(C#Cc2cncnc2Nc2ccc(OCc3cccc(F)c3)c(Cl)c2)c1,-0.69
3,COc1ccc(CNC(=O)c2ccc(-c3cc(-c4nnc(C)o4)ccc3C)cc2)cc1,1.05
4,O=S(=O)(CCNCc1ccc(-c2ccc3ncnc(Nc4ccc(OCc5cccc(F)c5)c(Cl)c4)c3c2)o1)c1ccccc1,4.49
5,Nc1nc(-c2cccc(Cl)c2)c(-c2ccc3ncccc3n2)s1,4.46
6,CS(=O)(=O)CCNCc1ccc(-c2ccc3ncnc(Nc4ccc(OCc5ccccc5)c(C(F)(F)F)c4)c3c2)o1,3.82
7,CCN(CC)S(=O)(=O)c1ccc(OC)c(Nc2ncc(-c3ccccc3)o2)c1,0.3
8,CS(=O)(=O)CCNCc1coc(-c2ccc3ncnc(Nc4ccc(OCc5ccccc5)cc4)c3c2)c1,1.63
9,CCN1CCC(CC(=O)Nc2n[nH]c3nnc(-c4cccc(F)c4F)cc23)CC1,-0.21
10,CN1CCC(n2cnc(-c3ccc(F)cc3)c2-c2ccnc(Nc3ccccc3)n2)CC1,4.57
11,CCNC(=O)O[C@H]1CN[C@H](C#Cc2cc3ncnc(Nc4ccc(OCc5cccc(F)c5)c(Cl)c4)c3s2)C1,1.8
12,Clc1ccc(-c2nn3ncccc3c2-c2ccnc(Nc3ccccc3)n2)cc1,0.23
13,Cc1cccc2c1NC(=O)/C2=N\Nc1ccc(S(N)(=O)=O)cc1,1.59
14,COc1cc(/C=N/Nc2ncnc3[nH]ncc23)ccc1O,4.88
15,COc1cccc(-n2ncc3c(N/N=C/c4ccc(F)cc4)ncnc32)c1,3.98
16,COc1cc(N2CCN(C(C)C)CC2)ccc1Nc1nc(Nc2ccc(F)cc2C(N)=O)c2cc[nH]c2n1,7.97

# Target: Casein kinase I isoform gamma-2 (Homo sapiens) (UniProt P78368)
# Settings: at 1 µM
row,Compound,inhibition [%]
1,CCCN(CCS(C)(=O)=O)Cc1ccc(-c2ccc3ncnc(Nc4ccc(OCc5cccc(F)c5)c(Cl)c4)c3c2)o1,3.18
2,CCn1c(-c2nonc2N)nc2c(C#CC(C)(C)O)ncc(OC3CCNCC3)c21,3.98
3,CCn1c(-c2nonc2N)nc2c(C#CC(C)(C)O)nc(OC[C@H](N)c3ccccc3)cc21,5.45
4,CC(=O)Nc1cccc(C#Cc2cncnc2Nc2ccc(OCc3cccc(F)c3)c(Cl)c2)c1,2.49
5,Cc1ccc(O)cc1Nc1ccnc2cc(-c3ccccn3)ccc12,6.53
6,CCn1c(-c2nonc2N)nc2cnc(Oc3cccc(NC(=O)c4ccc(N(C)C)cc4)c3)cc21,1.09
7,NC(=O)c1sc(-n2cnc3ccc(C(F)(F)F)cc32)cc1OCc1ccccc1Br,4.58
8,CCc1nn2ncccc2c1-c1ccnc(NC2CC2)n1,2.18
9,N#Cc1c(NC(=O)CN2CCOCC2)sc2c1CCCC2,6.04
10,CN(C)CCOc1ccc(-c2nc(-c3ccncc3)c(-c3ccc4c(c3)CC/C4=N\O)[nH]2)cc1,4.12
11,CCOc1ccc2c(-c3ccnc(Nc4cccc(C(F)(F)F)c4)n3)cnn2n1,3.07
12,COc1cccc(-c2c[nH]c3c(N/N=C/c4ccncc4)ncnc23)c1,4.26
13,c1cc(-c2cnn3nc(N4CCOCC4)ccc23)nc(NC2CC2)n1,10.4
14,CNC(=O)c1cncc(/C=C/c2ccccc2Cl)c1,-0.77
15,c1ccc(-c2nc3n(c2-c2ccc4c(c2)OCO4)CCC3)nc1,1.81
16,Fc1cccc(COc2ccc(Nc3ncnc4sc(-c5ccco5)cc34)cc2Cl)c1,4.82
17,CC(C)(CO)CNC(=O)c1ccc2c(c1)/C(=N/Nc1ccc(S(N)(=O)=O)cc1)C(=O)N2,3.6

row,Compound,inhibition [%]
1,COc1ccc(-c2cc(-c3c[nH]nc3-c3ccccn3)ccn2)cc1,5.19
2,CC(=O)NCc1cccc(C#Cc2cncnc2Nc2ccc(OCc3cccc(F)c3)c(Cl)c2)c1,0.99
3,COc1ccc(CNC(=O)c2ccc(-c3cc(-c4nnc(C)o4)ccc3C)cc2)cc1,0.62
4,O=S(=O)(CCNCc1ccc(-c2ccc3ncnc(Nc4ccc(OCc5cccc(F)c5)c(Cl)c4)c3c2)o1)c1ccccc1,5.75
5,Nc1nc(-c2cccc(Cl)c2)c(-c2ccc3ncccc3n2)s1,13.7
6,CS(=O)(=O)CCNCc1ccc(-c2ccc3ncnc(Nc4ccc(OCc5ccccc5)c(C(F)(F)F)c4)c3c2)o1,4.2
7,CCN(CC)S(=O)(=O)c1ccc(OC)c(Nc2ncc(-c3ccccc3)o2)c1,-0.29
8,CS(=O)(=O)CCNCc1coc(-c2ccc3ncnc(Nc4ccc(OCc5ccccc5)cc4)c3c2)c1,1.86
9,CCN1CCC(CC(=O)Nc2n[nH]c3nnc(-c4cccc(F)c4F)cc23)CC1,-0.19
10,CN1CCC(n2cnc(-c3ccc(F)cc3)c2-c2ccnc(Nc3ccccc3)n2)CC1,35.2
11,CCNC(=O)O[C@H]1CN[C@H](C#Cc2cc3ncnc(Nc4ccc(OCc5cccc(F)c5)c(Cl)c4)c3s2)C1,2.86
12,Clc1ccc(-c2nn3ncccc3c2-c2ccnc(Nc3ccccc3)n2)cc1,1.83
13,Cc1cccc2c1NC(=O)/C2=N\Nc1ccc(S(N)(=O)=O)cc1,2.46
14,COc1cc(/C=N/Nc2ncnc3[nH]ncc23)ccc1O,25.1
15,COc1cccc(-n2ncc3c(N/N=C/c4ccc(F)cc4)ncnc32)c1,4.65
16,COc1cc(N2CCN(C(C)C)CC2)ccc1Nc1nc(Nc2ccc(F)cc2C(N)=O)c2cc[nH]c2n1,40.8
